# Screens deposited in PubChem by The Scripps Research Institute Molecular Screening Center.
# TEAD-YAP block: TEAD-YAP interaction inhibition, primary screen, TEAD-YAP interaction inhibitor project, luminescence, HEK-TIYL cells; 640,000 compounds, 1.4% hits; AID 1259422, 2018; inhibition, % at 9.12 µM; TEAD-Gal4/YAP UAS-luciferase luminescence; in the data active = inhibition above about 32%
# FBW7 activator: FBW7 E3 ligase activators, primary screen, biochemical, AlphaScreen, human. AlphaScreen FBW7–phospho-cyclin E peptide binding, activator screen. 650,000 compounds, 0.13% hits. AID 1259310, 2017. F-box/WD repeat-containing protein 7 (Homo sapiens), Q969H0. normalized activity (activation), % at 26.1 µM; in the data active = normalized activity above about 1.9%;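 note: purified mutant Fbw7 with reduced substrate affinity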
# Target sequence (Q969H0 whole entry, looked up): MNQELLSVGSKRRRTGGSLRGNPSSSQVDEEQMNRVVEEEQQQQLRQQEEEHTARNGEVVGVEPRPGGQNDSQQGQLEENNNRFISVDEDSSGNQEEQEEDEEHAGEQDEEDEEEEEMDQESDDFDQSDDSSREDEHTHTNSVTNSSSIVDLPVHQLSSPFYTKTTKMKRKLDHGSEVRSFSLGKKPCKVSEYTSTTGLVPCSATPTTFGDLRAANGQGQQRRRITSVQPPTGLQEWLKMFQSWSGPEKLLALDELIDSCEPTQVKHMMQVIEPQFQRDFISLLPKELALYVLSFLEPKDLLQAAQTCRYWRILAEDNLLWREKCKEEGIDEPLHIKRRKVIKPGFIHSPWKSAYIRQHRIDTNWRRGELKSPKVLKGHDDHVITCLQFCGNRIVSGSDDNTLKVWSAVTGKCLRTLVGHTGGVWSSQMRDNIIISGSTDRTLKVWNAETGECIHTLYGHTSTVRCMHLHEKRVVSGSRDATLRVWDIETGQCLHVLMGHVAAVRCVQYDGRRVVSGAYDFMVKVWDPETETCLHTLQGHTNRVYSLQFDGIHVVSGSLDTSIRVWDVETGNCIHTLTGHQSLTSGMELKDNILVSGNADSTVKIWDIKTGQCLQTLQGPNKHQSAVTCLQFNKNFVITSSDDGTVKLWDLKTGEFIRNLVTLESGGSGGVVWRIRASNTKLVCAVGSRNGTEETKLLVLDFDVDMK
# GPR151 ag: activators of human GPR151, primary screen, cell-based, PathHunter beta-arrestin, luminescence; G-protein coupled receptor 151 (Homo sapiens), Q8TDV0; PathHunter beta-arrestin GPR151 cells; activation, % at 11.2 µM; 650,000 compounds, 1% hits; AID 1508602, 2020; in the data active = activation above about 4.9%
# MITF inh: MITF inhibitors, primary screen, biochemical, AlphaScreen, human. AlphaScreen MITF homodimerization, bead proximity signal. 650,000 compounds, 0.91% hits. inhibition, % at 2.6 µM. Microphthalmia-associated transcription factor (Homo sapiens), O75030; in the data active = inhibition above about 50%
# MITF inh conf: MITF inhibitors, retest of hits, confirmation, biochemical, AlphaScreen, triplicate | shares compounds with MITF inh | AlphaScreen MITF homodimerization, biotin/His-MITF beads | inhibition, % at 2.6 µM | 4,700 compounds, 16% hits;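 active = inhibition above a cutoff derived from the DMSO control wells, cut at about 28% in these data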;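 note: inhibitors lower the bead chemiluminescence by keeping MITF from dimerizing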
# AlphaScreen DR: AlphaScreen optical interference compounds, dose response, counter-screen, biochemical, HTS | shares compounds with MITF inh | AlphaScreen optical interference counterscreen, cell-free | IC50, µM | 480 compounds, 6% hits | AID 1259373, 2018; call rule not given here
# AlphaScreen intf2: AlphaScreen optical interference compounds, counter-screen for MITF inhibitor project, biochemical, triplicate; 4,700 compounds, 7.6% hits; shares compounds with MITF inh; inhibition, % at 2.6 µM; AID 1259376, 2018; LysRS AlphaScreen counterscreen, signal interference;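 active = inhibition above a cutoff derived from the DMSO control wells, cut at about 30% in these data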
# A number is an active result; – = inactive; · = not tested or not shown. The list is not random: actives were taken first. Their share in the collection is about 3.5%.
SMILES,TEAD-YAP block,FBW7 activator,GPR151 ag,MITF inh,MITF inh conf,AlphaScreen intf2,others
COc1ccc(C2(O)CN(c3ccccc3)C3=[N+]2CCCCC3)cc1OC (configuration not stated),–,–,–,–,·,·,
CC(C)C(=O)OCCNOC(=O)Nc1ccc(Cl)cc1,–,–,–,–,·,·,
Fc1cccc(CN2CCN(CC3CC4C=CC3C4)CC2)c1 (configuration not stated),–,–,–,71,–,–,
CN(C)C1(CNCC(=O)Nc2ccc(F)cc2)CCCCC1,–,–,–,80,–,–,
O=C(c1ccsc1)N1CCOc2ccc(CN3CCN(c4ccccc4)CC3)cc2C1,–,–,–,72.6,–,–,
CN(Cc1ccccc1)Cc1cc(-c2ncccn2)ccc1O,–,–,–,–,·,·,
COc1ccccc1CN1CCN(Cc2ccco2)CC1,–,–,–,77.4,–,–,
CSc1ccc(CN2CCN(C(=O)C(c3ccccc3)c3ccccc3)CC2)cc1,–,–,–,53,–,–,
O=C(CSc1nc2ccccc2c(=O)n1Cc1cccs1)Nc1cccc(C(F)(F)F)c1,–,–,–,–,·,·,
CCCNc1ccnc(Nc2ccccc2)n1,–,–,–,–,·,·,
O=C(CCCn1c(SCc2ccc([N+](=O)[O-])cc2)nc2ccccc2c1=O)NCC1CCCO1 (configuration not stated),–,–,–,–,·,·,
CC(C)(C)n1ncc2c(=O)n(Cc3cccc(F)c3)cnc21,–,–,–,54,–,–,
Cc1ccc(OCC(=O)NCCCN(C)C)cc1,–,–,–,–,·,·,
COc1ccc(S(=O)(=O)N2CCC(N3CCN(Cc4ccccc4)CC3)CC2)cc1,–,–,–,78,–,–,
O=C(NCCc1ccccc1)N1CCC2(CC1)OCc1cc(F)ccc1O2,–,–,–,–,·,·,
COc1cc(C(=O)Nc2ccccc2C(=O)Nc2cccc(C(=O)O)c2)cc(OC)c1OC,–,–,–,–,·,·,
Cc1cccc(C)c1OCC(=O)NNC(=O)COc1ccc2c(c1)CCC2,–,–,–,–,·,·,
COc1cc(CCN2C(=O)N[C@@H](c3cccc(C(F)(F)F)c3)C(C(C)=O)=C2C)cc(OC)c1OC,·,–,–,–,·,·,
CC(C)c1cccc(OCCOCCNC(C)(C)C)c1,–,–,–,67,–,–,
CCOc1ccc(C(=O)NCC2(c3cccs3)CC2)cc1,–,–,–,51.8,–,–,
CCCCCCCc1c2c(C)c(C(=O)OCC)nc-2cc2n1C(C)C(C)=C2C (configuration not stated),–,–,–,–,·,·,
Cc1cc(C(=O)OCC(=O)c2cc(C)n(Cc3ccco3)c2C)c2ccccc2n1,–,–,–,–,·,·,
O=C(c1ccco1)N1CCN(Cc2cccnc2)CC1,–,–,–,66.3,–,–,
CN1CCN(CC(=O)Nc2c3c(nc4c2CCC4)CCCC3)CC1,–,–,–,74.3,–,–,
COc1cc(OC)cc(C(=O)N2CCN(Cc3cccc(Cl)c3)CC2)c1,–,–,–,52,–,–,
SMILES,TEAD-YAP block,FBW7 activator,GPR151 ag,MITF inh,MITF inh conf,AlphaScreen intf2,others
O=C1C2CC=CCC2C(=O)N1c1cc([N+](=O)[O-])ccc1F (configuration not stated),–,–,–,–,·,·,
CCc1ccc(-n2nc3ccc(NC(=O)c4cc(OC)cc(OC)c4)cc3n2)cc1,–,–,–,–,·,·,
O=C(c1ccncc1)N1CCN(Cc2ccccc2Br)CC1,–,–,–,62,–,–,
CCOc1ccc2ccccc2c1C(=O)NCc1cccs1,–,–,–,–,·,·,
CCN1CCN(CC(=O)N/N=C/c2ccc(Cl)cc2)CC1,–,–,–,–,·,·,
CCOC(=O)C1CCCN(Cc2cccc(Br)c2)C1 (configuration not stated),–,–,–,53.2,35.2,–,AlphaScreen DR=–
